Test results from PubChem BioAssay (NCATS).
A number with no mark means an inactive call. Inconclusive results are not listed. Where a call stands in place of a potency, no number is given. Activity calls are given as the source filed them. Unless noted, calls come from the whole dose curve; as a rule, active = well fitted curve in the direction sought with a large enough effect; inconclusive = small, poorly fitted or top-dose-only effect, or another doubt; inactive = no such curve, though single readings can be large; an effect the other way counts as inactive or inconclusive.

How the values were obtained:
[1] = target: Lysosomal acid glucosylceramidase (Homo sapiens) (UniProt P04062); test: Glucocerebrosidase-p2 (AID 348; in the data active = potency below about 10 µM; note: potency is the fitted concentration of half-maximal effect); details: purified GBA, blue fluorogenic substrate, 40 min
Chain of Lysosomal acid glucosylceramidase (Homo sapiens) (P04062 whole entry, looked up): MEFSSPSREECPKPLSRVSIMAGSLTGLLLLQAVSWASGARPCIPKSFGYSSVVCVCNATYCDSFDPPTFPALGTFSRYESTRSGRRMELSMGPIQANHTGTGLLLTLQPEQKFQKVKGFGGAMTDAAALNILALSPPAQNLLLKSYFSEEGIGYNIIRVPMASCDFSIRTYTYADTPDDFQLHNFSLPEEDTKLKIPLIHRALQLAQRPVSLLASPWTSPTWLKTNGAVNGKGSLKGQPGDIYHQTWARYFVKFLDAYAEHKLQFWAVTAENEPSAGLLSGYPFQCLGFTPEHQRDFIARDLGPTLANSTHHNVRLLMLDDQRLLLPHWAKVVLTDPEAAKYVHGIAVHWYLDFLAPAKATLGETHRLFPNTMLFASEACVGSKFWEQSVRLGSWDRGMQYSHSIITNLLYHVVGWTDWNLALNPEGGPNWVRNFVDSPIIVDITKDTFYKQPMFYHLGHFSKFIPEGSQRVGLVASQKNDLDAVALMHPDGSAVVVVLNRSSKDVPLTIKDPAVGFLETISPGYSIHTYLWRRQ
Outline: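 Normal human glucocerebrosidase (0.2 nM) with blue fluorogenic substrate (80 uM final) in citrate/phosphate pH 5.9 with 10mM sodium taurocholate, 0.01% tween-20; 40 min RT, NaOH/glycine stop; fluorescence Ex 365/Em 440; AC50 from a titration from 0.6 nM upwards.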

[2] = AP1 Signaling Pathway (AID 357; active = well fitted curve in either direction with a large enough effect, not every such curve was filed as active); details: ME-180 AP-1-bla reporter, EGF-induced, beta-lactamase ratio, 5 h; at 7.69 µM (top of the series) unless noted
Outline: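 ME-180 cells with beta-lactamase reporter under AP-1 response element, stimulated with EC50 EGF; compounds tested in titration series, 5 h at 37 °C. CCF4 substrate added 2.5 h at room temperature; 460/530 nm emission ratio gave %activity and AC50.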

[3] = target: Cytochrome P450 1A2 (Homo sapiens) (UniProt P05177); test: p450-cyp1a2 (AID 410; calls by dose curve; note: potency is the fitted concentration of half-maximal effect)
Chain of Cytochrome P450 1A2 (Homo sapiens) (P05177 whole entry, looked up): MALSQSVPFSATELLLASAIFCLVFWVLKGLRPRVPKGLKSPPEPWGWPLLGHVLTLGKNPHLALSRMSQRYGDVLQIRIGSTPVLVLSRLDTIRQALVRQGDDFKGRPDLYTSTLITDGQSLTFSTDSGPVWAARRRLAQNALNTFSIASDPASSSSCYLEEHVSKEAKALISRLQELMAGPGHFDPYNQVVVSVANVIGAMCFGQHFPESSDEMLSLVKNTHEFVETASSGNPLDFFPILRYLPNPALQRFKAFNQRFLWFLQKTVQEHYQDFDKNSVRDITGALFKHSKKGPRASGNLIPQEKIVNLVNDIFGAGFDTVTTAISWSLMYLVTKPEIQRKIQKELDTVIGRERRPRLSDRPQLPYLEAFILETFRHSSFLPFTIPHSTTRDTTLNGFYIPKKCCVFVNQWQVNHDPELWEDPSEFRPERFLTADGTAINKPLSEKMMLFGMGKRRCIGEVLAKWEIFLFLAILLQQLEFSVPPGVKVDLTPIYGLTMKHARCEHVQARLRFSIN
Outline: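 20nM CYP1A2, 100uM Luciferin-ME (=Km), 100mM KPO4; cpd 10 min RT; +NADPH regen, 60 min RT; stop/detect 20 min; luminescence. Normalized to furafylline 57 uM = full inhibition.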

[4] = NFAT Signaling Pathway (AID 444; active = well fitted curve in either direction with a large enough effect, not every such curve was filed as active;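 note: carbachol stimulus at about its EC50 of 1 µM final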); details: Jurkat NFAT-bla M1, carbachol, beta-lactamase ratio, 5 h; at 7.69 µM (top of the series) unless noted
Outline: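 Read-out: CCF4 FRET ratio (460 nm/530 nm) after 1 h RT dye loading, used for %activity and AC50 from titration series. Cells: Jurkat NFAT-β-lactamase/M1 line, treated with compound plus 1 uM carbachol for 5 h, 37 °C.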

[5] = Stat Signaling Pathway (AID 446; active = well fitted curve in either direction with a large enough effect, not every such curve was filed as active;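 note: ME-180 cervical cancer cells given 40 pM IL-6 alongside compound; SIE-controlled beta-lactamase reporter measured as 460/530 nm FRET emission ratio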); details: ME-180 (cervical carcinoma) SIE beta-lactamase reporter, IL-6 stimulated, 5 h; at 7.69 µM (top of the series) unless noted
Outline: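 Emission at 460 and 530 nm (excitation 405 nm) reports SIE-controlled beta-lactamase in ME-180 cells. Cells received compound with 40 pM IL-6 for 5 hrs at 37 C; data scaled between 300 pM IL-6 and 125 nM JAK-inhibitor controls.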

[6] = target: Glucocorticoid receptor (Homo sapiens) (UniProt P04150); test: GR-GFP Redistribution (AID 450;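 active = compounds whose dose series gives a full or clear partial fitted curve of increased nuclear translocation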; note: potency is the fitted concentration of half-maximal effect); details: U2OS GR-GFP nuclear translocation, laser cytometry, 2 h
Chain of Glucocorticoid receptor (Homo sapiens) (P04150 whole entry, looked up, the tested form may be a part): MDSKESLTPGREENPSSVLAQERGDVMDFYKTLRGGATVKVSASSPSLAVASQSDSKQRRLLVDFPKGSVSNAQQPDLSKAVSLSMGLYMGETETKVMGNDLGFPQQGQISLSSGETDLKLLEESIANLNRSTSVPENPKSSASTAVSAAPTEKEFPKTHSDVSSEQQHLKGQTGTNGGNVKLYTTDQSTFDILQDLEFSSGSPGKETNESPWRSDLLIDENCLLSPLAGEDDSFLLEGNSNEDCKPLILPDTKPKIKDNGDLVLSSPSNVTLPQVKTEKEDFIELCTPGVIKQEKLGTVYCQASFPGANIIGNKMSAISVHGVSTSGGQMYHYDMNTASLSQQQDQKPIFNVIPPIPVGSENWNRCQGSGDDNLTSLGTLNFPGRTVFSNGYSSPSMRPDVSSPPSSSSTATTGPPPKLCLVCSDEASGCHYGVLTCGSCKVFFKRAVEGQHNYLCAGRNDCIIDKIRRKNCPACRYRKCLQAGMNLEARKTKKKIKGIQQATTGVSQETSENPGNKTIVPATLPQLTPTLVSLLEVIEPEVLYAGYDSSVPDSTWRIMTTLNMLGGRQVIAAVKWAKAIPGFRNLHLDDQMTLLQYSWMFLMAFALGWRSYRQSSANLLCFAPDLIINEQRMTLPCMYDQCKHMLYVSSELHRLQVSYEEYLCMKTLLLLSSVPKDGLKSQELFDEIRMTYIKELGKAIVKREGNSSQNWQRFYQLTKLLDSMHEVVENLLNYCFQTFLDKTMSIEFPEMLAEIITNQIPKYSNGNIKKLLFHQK

[7] = target: Glucocorticoid receptor (Homo sapiens) (UniProt P04150); test: GR-EFC Redistribution (AID 451; calls by dose curve; note: potency is the fitted concentration of half-maximal effect); details: CHO-K1 GR-EFC translocation, beta-gal luminescence, 2 h
Outline: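 Translocation of GR-ED fusion to nuclear EA restores b-gal, read by luminescence after 1 h room-temperature detection. Engineered CHO-K1 biosensor cells, 1,000/well, exposed 2 h at 37 C to titrations up to 46 uM final.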

[8] = target: Mitogen-activated protein kinase 10 (Mus musculus) (UniProt Q61831); test: JNK3 AlphaScreen Assay (AID 530; active = well fitted curve in either direction with a large enough effect, not every such curve was filed as active;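 note: kinase came from lysate of stimulated human HepG2 cells; signal reports phosphorylation of biotinylated GST-cJun 1-79 at Ser73 with 10 µM ATP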)
Outline: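 Kinase buffer: 20 mM Tris-HCl pH 7.6, 10 mM MgCl2, 1 mM DTT, 0.1 mM Na3VO4, 0.01% Tween-20; ATP 10 uM. Substrate biotin-GST-cJun(1-79), enzyme from activated HepG2 lysates. Detection by Ser73 phospho-antibody AlphaScreen.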

[9] = target: 3',5'-cyclic-AMP phosphodiesterase 4B (Homo sapiens) (UniProt Q07343); test: qHTS Assay for Inhibitors of PDE-IV (AID 607; active = well fitted activation curve with a large enough effect in the main read-out, with a control signal flat, not every such curve was filed as active)
Chain of 3',5'-cyclic-AMP phosphodiesterase 4B (Homo sapiens) (Q07343 whole entry, looked up): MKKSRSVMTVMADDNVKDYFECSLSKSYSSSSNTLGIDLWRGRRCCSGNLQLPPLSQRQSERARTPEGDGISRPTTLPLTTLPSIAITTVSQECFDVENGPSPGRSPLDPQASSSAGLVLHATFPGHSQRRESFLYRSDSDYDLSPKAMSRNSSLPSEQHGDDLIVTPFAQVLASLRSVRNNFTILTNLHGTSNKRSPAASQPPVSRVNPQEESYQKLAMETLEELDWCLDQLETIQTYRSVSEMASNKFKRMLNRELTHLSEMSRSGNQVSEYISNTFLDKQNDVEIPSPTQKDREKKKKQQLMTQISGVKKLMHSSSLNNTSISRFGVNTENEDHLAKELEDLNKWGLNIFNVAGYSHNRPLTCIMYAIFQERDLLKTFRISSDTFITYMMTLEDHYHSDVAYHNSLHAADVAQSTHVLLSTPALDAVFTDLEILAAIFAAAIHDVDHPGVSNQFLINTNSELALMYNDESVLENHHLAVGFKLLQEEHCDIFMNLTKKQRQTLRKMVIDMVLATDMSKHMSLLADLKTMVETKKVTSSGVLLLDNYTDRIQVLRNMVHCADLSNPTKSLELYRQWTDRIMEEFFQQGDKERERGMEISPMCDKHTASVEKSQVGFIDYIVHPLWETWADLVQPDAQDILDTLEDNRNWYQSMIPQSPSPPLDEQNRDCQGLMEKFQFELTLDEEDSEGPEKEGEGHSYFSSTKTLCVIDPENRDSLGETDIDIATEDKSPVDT
Outline: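 The readout is membrane depolarisation from a cAMP-sensing CNG channel, detected with a potential dye at ex 535/em 590. Cells were HEK293-derived (endogenous PDE-IV) at 1000 cells/well, titrated up to 22.9 uM final.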

[10] = target: Cytochrome P450 3A4 (Homo sapiens) (UniProt P08684); test: qHTS Assay for Inhibitors and Substrates of Cytochrome P450 3A4 (AID 884); note: nearly all actives have a fitted effect of over 50% in size; note: potency is the fitted concentration of half-maximal effect
Chain of Cytochrome P450 3A4 (Homo sapiens) (P08684 whole entry, looked up): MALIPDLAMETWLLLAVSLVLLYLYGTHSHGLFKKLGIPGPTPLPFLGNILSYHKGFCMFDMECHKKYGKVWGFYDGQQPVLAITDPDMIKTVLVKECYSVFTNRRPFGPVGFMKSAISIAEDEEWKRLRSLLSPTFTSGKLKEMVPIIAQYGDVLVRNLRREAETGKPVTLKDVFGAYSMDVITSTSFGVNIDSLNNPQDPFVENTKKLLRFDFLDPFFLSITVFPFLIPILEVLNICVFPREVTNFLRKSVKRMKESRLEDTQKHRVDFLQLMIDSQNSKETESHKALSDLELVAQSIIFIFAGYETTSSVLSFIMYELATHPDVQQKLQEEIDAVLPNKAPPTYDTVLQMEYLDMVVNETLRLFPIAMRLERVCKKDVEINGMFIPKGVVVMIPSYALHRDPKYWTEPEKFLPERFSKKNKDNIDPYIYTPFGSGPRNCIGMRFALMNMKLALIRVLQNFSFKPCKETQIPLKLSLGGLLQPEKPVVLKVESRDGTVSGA
Outline: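 Luminescent readout of luciferin produced by CYP3A4 (20 nM) dealkylation of Luciferin-PPXE, 25 uM (its KM). NADPH-driven reaction ran 60 min at RT after 10 min compound preincubation; data scaled to 57 uM ketoconazole as 100% inhibition.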

[11] = target: Cytochrome P450 3A4 (Homo sapiens) (UniProt P08684); test: qHTS Assay for Activators of Cytochrome P450 3A4 (AID 885); note: nearly all actives have a fitted effect of over 65% in size; note: potency is the fitted concentration of half-maximal effect
Outline: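 Activators are scored by enhanced luminescence from CYP3A4 conversion of luciferin-PPXE (25uM, equal to KM) to luciferin, after 60 min at RT with an NADPH-regenerating system.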

[12] = target: Dual specificity protein kinase CLK4 (Homo sapiens) (UniProt Q9HAZ1); test: qHTS Assay for Inhibitors of CDC-like Kinase 4 (Kinase-Glo Assay) (AID 1770); note: nearly all actives have a fitted effect of over 65% in size; note: potency is the fitted concentration of half-maximal effect
Chain of Dual specificity protein kinase CLK4 (Homo sapiens) (Q9HAZ1 whole entry, looked up): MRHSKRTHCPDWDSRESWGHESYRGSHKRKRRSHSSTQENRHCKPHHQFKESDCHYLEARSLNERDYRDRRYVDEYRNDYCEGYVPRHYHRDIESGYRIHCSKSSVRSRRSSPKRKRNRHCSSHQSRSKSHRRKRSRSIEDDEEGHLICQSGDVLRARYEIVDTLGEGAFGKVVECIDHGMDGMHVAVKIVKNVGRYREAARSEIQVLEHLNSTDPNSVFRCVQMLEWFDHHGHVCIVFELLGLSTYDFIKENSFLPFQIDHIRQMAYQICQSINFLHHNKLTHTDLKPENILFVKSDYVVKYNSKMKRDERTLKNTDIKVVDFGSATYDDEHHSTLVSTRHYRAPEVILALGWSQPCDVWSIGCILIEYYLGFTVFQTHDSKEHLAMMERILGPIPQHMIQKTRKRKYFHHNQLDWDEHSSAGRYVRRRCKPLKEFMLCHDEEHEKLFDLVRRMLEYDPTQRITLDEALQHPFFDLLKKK
Outline: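 Recombinant human Clk4 (25 nM) phosphorylated RS repeat peptide (100 uM) with 1 uM ATP in Tris pH 7.5/MgCl2/EGTA/DTT/Triton buffer for 4.5 h at room temperature. Residual ATP was quantified by Kinase-Glo luciferase luminescence.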

[13] = target: Dual specificity protein kinase CLK4 (Homo sapiens) (UniProt Q9HAZ1); test: qHTS Assay for Inhibitors of CDC-like Kinase 4 (ADP-Glo Assay) (AID 1771); note: nearly all actives have a fitted effect of over 70% in size; note: potency is the fitted concentration of half-maximal effect
Outline: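 25 nM Clk4, 100 uM RS peptide, 1 uM ATP (final); 2 mM MgCl2, 0.5 mM EGTA, 2.5 mM DTT, 0.01% Triton X-100; 1 hr RT. ADP-Glo readout: ATP depletion 45 min, conversion/luciferase 30 min, luminescence.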

[14] = target: Dual specificity protein kinase CLK4 (Homo sapiens) (UniProt Q9HAZ1); test: qHTS Assay for Inhibitors of CDC-like Kinase 4 (ADP-FP Assay) (AID 1795); note: nearly all actives have a fitted effect of over 60% in size
Outline: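 Recombinant human Clk4 (6.25 nM) phosphorylated RS repeat peptide (100 uM) with 1 uM ATP in Tris pH 7.5/MgCl2/EGTA/DTT/Triton buffer for one hour. ADP was quantified by Transcreener competitive fluorescence polarization against an ADP calibration curve.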

[15] = target: Ubiquitin carboxyl-terminal hydrolase 1 (Homo sapiens) (UniProt O94782); test: Inhibitors of USP1/UAF1: Pilot qHTS (AID 504865);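 note: rhodamine fluorescence freed from ubiquitin-rhodamine substrate followed over time; top concentration of the series differs between compounds; nearly all actives have a fitted effect of over 35% in size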
Chain of Ubiquitin carboxyl-terminal hydrolase 1 (Homo sapiens) (O94782 whole entry, looked up): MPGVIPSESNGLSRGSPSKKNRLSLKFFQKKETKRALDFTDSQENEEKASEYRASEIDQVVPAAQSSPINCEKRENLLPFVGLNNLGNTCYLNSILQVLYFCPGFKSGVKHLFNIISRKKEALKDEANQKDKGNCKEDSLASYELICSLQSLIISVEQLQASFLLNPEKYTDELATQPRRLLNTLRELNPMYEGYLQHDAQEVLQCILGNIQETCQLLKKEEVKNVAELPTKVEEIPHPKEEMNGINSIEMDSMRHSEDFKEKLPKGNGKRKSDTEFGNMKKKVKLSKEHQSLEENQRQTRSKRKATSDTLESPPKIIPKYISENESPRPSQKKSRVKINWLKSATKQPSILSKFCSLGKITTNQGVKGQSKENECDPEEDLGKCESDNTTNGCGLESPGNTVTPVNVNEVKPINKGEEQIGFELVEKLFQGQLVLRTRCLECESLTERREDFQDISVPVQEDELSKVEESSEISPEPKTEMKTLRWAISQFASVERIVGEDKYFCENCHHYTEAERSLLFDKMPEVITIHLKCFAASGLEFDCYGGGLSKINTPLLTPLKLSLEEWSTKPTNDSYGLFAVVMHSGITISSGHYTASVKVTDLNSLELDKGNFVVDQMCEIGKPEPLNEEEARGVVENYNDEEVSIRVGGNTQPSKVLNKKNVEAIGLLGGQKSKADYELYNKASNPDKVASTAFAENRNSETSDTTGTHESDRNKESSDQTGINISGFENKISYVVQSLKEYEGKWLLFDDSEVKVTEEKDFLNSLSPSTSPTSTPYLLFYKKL
Outline: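 USP1/UAF1 complex (1nM) preincubated with compound 15 min at room temperature, then Ub-Rho substrate (150nM final) added. Fluorescence read kinetically at 480/540 nm, 6 reads every 60 seconds. Buffer: 50mM HEPES pH 7.8, 0.5mM EDTA, 0.1 mg/ml BSA, 1mM TCEP, 0.01% Tween-20.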

[16] = Primary qHTS for small molecule stabilizers of the endoplasmic reticulum resident proteome: Secreted ER Calcium Modulated Protein (SERCaMP) assay (AID 1508630)
Outline: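 The SH-SY5Y reporter protocol was run at 3 concentrations up to 38.3 uM (primary) or 11 concentrations (follow-up): 16 h compound, 100 nM thapsigargin for 4 h, then extracellular luciferase luminescence.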

Row | Compound | Potency [1] [µM] | activity change, negative = inhibition [2] [%] | Potency [3] | activity change, negative = inhibition [4] [%] | activity, negative = inhibition [5] [%] | Potency [6] [µM] | Potency [7] [µM] | Potency [8] | Potency [9] | Potency [10] | Potency [11] | Potency [12] | Potency [13] | Potency [14] | Potency [15] | outcome [16]
1 | CNc1ncncc1-c1ccccc1C(F)(F)F | > 11.4 | 2.43 | inactive | 11.4 | 22.6 | > 46 | > 46 | inactive | inactive | 0.794 µM (active) | inactive | inactive | inactive | inactive | inactive | inactive
2 | COc1ccc(-n2c(=O)c(C)nc3cnc(N4CCOCC4)nc32)cc1 | > 11.4 | -10.2 | 12.6 µM (active) | 3.24 | -6.68 | > 9.22 | > 46 | inactive | inactive |  | inactive | inactive | inactive | inactive | inactive | inactive
3 | O=c1c(-c2ccccc2)nc2cnc(N3CCOCC3)nc2n1Cc1cccs1 | > 11.4 | 20.9 | 2.51 µM (active) | 14.9 | 20.6 | > 9.22 | > 46 | inactive | inactive |  |  | inactive | inactive | inactive | inactive | inactive
4 | COc1cccc(Cn2c(=O)c(-c3ccc(Cl)cc3)nc3cnc(N4CCN(C)CC4)nc32)c1 | > 11.4 | 17.8 | inactive | 23.1 | 4.58 | > 9.22 | > 46 | inactive | inactive | inactive | 15.8 µM (active) | inactive | inactive | inactive | inactive | inactive
5 | CN(Cc1ccco1)c1cc(-c2cccc(NS(C)(=O)=O)c2)ncn1 | > 11.4 | 10.2 | 3.98 µM (active) | -5.51 | 11.3 | > 46 | > 46 | inactive | inactive |  | inactive | 11.2 µM (active) | 8.91 µM (active) | inactive | inactive | inactive
6 | O=c1c(-c2ccccc2)nc2cnc(Oc3cccc(Cl)c3)nc2n1C1CC1 | > 11.4 | -15.1 | 1.58 µM (active) | 10.9 | -5.81 | > 9.22 | > 46 | inactive | inactive |  |  | inactive | inactive | inactive | inactive | inactive
